Experimental findings from paper PMC9911399, “Two distinct binding modes provide the RNA-binding protein RbFox with extraordinary sequence specificity” are described below.

B1: GUCCUGA (DNA:RNA)
RNA: GGGAGACCGGAAUUCAGAUUGUCCGUCCUGAUUAAAUCCCGUCGUAGCCACCA
DNA 1: CAATCTGAATTCCGGTCTCCC
DNA 2: TGGTGGCTACGACGGGATT
B2: CGGCUGA (DNA:RNA)
RNA: B1 RNA with G25C, U26G, C27G
DNA 1: CAATCTGAATTCCGGTCTCCC
DNA 2: TGGTGGCTACGACGGGATT
B3: GUGCUGA (DNA:RNA)
RNA: B1 RNA with C27G
DNA 1: CAATCTGAATTCCGGTCTCCC
DNA 2: TGGTGGCTACGACGGGATT
B4: CGGCUGC (DNA:RNA)
RNA: B1 RNA with G25C, U26G, C27G, A31C
DNA 1: CAATCTGAATTCCGGTCTCCC
DNA 2: TGGTGGCTACGACGGGATT
B5: UGGCUGC (DNA:RNA)
RNA: B1 RNA with G25U, U26G, C27G, A31C
DNA 1: CAATCTGAATTCCGGTCTCCC
DNA 2: TGGTGGCTACGACGGGATT
B6: UGCUGGC (DNA:RNA)
RNA: B1 RNA with G25U, U26G, C28U, U29G, A31C
DNA 1: CAATCTGAATTCCGGTCTCCC
DNA 2: TGGTGGCTACGACGGGATT
B7: UGGCUGA (DNA:RNA)
RNA: B1 RNA with G25U, U26G, C27G
DNA 1: CAATCTGAATTCCGGTCTCCC
DNA 2: TGGTGGCTACGACGGGATT
B8: UGAUGGC (DNA:RNA)
RNA: B1 RNA with G25U, U26G, C27A, C28U, U29G, A31C
DNA 1: CAATCTGAATTCCGGTCTCCC
DNA 2: TGGTGGCTACGACGGGATT
B9: UGAUUCG (DNA:RNA)
RNA: B1 RNA with G25U, U26G, C27A, C28U, G30C, A31G
DNA 1: CAATCTGAATTCCGGTCTCCC
DNA 2: TGGTGGCTACGACGGGATT
B10: ACUAAUA (DNA:RNA)
RNA: B1 RNA with G25A, U26C, C27U, C28A, U29A, G30U
DNA 1: CAATCTGAATTCCGGTCTCCC
DNA 2: TGGTGGCTACGACGGGATT
B11: UCAUCUC (DNA:RNA)
RNA: GGGAGACCGGAAUUCAGAUUGUCCUCAUCUCUUAAAUCCCGUCGUAGCCACCA
DNA 1: CAATCTGAATTCCGGTCTCCC
DNA 2: TGGTGGCTACGACGGGATT
B12: ACUUGAA (DNA:RNA)
RNA: B11 RNA with U25A, A27U, C29G, U30A, C31A
DNA 1: CAATCTGAATTCCGGTCTCCC
DNA 2: TGGTGGCTACGACGGGATT
B13: UAACAGC (DNA:RNA)
RNA: B11 RNA with C26A, U28C, C29A, U30G
DNA 1: CAATCTGAATTCCGGTCTCCC
DNA 2: TGGTGGCTACGACGGGATT
B14: CCUUGGA (DNA:RNA)
RNA: B1 RNA with G25C, U26C, C27U, C28U, U29G
DNA 1: CAATCTGAATTCCGGTCTCCC
DNA 2: TGGTGGCTACGACGGGATT
B15: UGAGAAC (DNA:RNA)
RNA: B11 RNA with C26G, U28G, C29A, U30A
DNA 1: CAATCTGAATTCCGGTCTCCC
DNA 2: TGGTGGCTACGACGGGATT
B16: GACUAUG (DNA:RNA)
RNA: B1 RNA with U26A, C28U, U29A, G30U, A31G
DNA 1: CAATCTGAATTCCGGTCTCCC
DNA 2: TGGTGGCTACGACGGGATT
B17: UAACGUU (DNA:RNA)
RNA: B11 RNA with C26A, U28C, C29G, C31U
DNA 1: CAATCTGAATTCCGGTCTCCC
DNA 2: TGGTGGCTACGACGGGATT
B18: CGCCACG (DNA:RNA)
RNA: B1 RNA with G25C, U26G, U29A, G30C, A31G
DNA 1: CAATCTGAATTCCGGTCTCCC
DNA 2: TGGTGGCTACGACGGGATT
B19: GCGCAGA (DNA:RNA)
RNA: B1 RNA with U26C, C27G, U29A
DNA 1: CAATCTGAATTCCGGTCTCCC
DNA 2: TGGTGGCTACGACGGGATT
B20: GCACGCU (DNA:RNA)
RNA: B1 RNA with U26C, C27A, U29G, G30C, A31U
DNA 1: CAATCTGAATTCCGGTCTCCC
DNA 2: TGGTGGCTACGACGGGATT
B21: GCACCGC (DNA:RNA)
RNA: B11 RNA with U25G, U28C, U30G
DNA 1: CAATCTGAATTCCGGTCTCCC
DNA 2: TGGTGGCTACGACGGGATT
B22: GCGCACG (DNA:RNA)
RNA: B1 RNA with U26C, C27G, U29A, G30C, A31G
DNA 1: CAATCTGAATTCCGGTCTCCC
DNA 2: TGGTGGCTACGACGGGATT
B23: GCACCCG (DNA:RNA)
RNA: B11 RNA with U25G, U28C, U30C, C31G
DNA 1: CAATCTGAATTCCGGTCTCCC
DNA 2: TGGTGGCTACGACGGGATT
B24: GCGCACC (DNA:RNA)
RNA: B1 RNA with U26C, C27G, U29A, G30C, A31C
DNA 1: CAATCTGAATTCCGGTCTCCC
DNA 2: TGGTGGCTACGACGGGATT
B25: CGCGUCG (DNA:RNA)
RNA: B1 RNA with G25C, U26G, C28G, G30C, A31G
DNA 1: CAATCTGAATTCCGGTCTCCC
DNA 2: TGGTGGCTACGACGGGATT
B26: GCGUCCG (DNA:RNA)
RNA: B11 RNA with U25G, A27G, U30C, C31G
DNA 1: CAATCTGAATTCCGGTCTCCC
DNA 2: TGGTGGCTACGACGGGATT
B27: CGCACGC (DNA:RNA)
RNA: B1 RNA with G25C, U26G, C28A, U29C, A31C
DNA 1: CAATCTGAATTCCGGTCTCCC
DNA 2: TGGTGGCTACGACGGGATT
B28: GCACGUC (DNA:RNA)
RNA: B11 RNA with U25G, U28C, C29G
DNA 1: CAATCTGAATTCCGGTCTCCC
DNA 2: TGGTGGCTACGACGGGATT
B29: GCACGCG (DNA:RNA)
RNA: B1 RNA with U26C, C27A, U29G, G30C, A31G
DNA 1: CAATCTGAATTCCGGTCTCCC
DNA 2: TGGTGGCTACGACGGGATT
B30: CUGCAGA (DNA:RNA)
RNA: B1 RNA with G25C, C27G, U29A
DNA 1: CAATCTGAATTCCGGTCTCCC
DNA 2: TGGTGGCTACGACGGGATT
B31: AUUUAGA (DNA:RNA)
RNA: B1 RNA with G25A, C27U, C28U, U29A
DNA 1: CAATCTGAATTCCGGTCTCCC
DNA 2: TGGTGGCTACGACGGGATT

Residue numbers refer to the chain shown, from its start. Whole data set: some 16,000 sequences, median “ka relative to ugcaugu” near 0.0091, cut for the highest 2% near 0.032. This is one part of a sample in which the highest values are shown more often than they occur.

In the assay the target is T1, RBFOX1 RRM (Homo sapiens, UniProt Q9NWB1 109-208).
T1 sequence: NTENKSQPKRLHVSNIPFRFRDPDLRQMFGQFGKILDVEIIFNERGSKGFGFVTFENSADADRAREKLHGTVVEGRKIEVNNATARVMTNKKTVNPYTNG
In words: EMSA; HiTS-Eq, 1 nM pool, 10 min; buffer printed only for the single-RNA assays: 10 mM Tris pH 7.5, 150 mM NaCl, 3.4 mM EDTA, 0.001% NP-40, 30 C. The note with it: tags: His6 N-terminal (pET28a); label: 5' 32P. The method in brief:
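These values rest on relative association constants, computed from read-count changes of each RNA species versus the control reaction and normalised to the cognate motif. Reads came from free RNA recovered by 8% native PAGE after purified RbFox RRM (wild type or mutant) at increasing concentrations was equilibrated for 10 min in 50 µL with 1 nM of a 5′-radiolabelled pool with 7 randomized nucleotides and DNA-annealed flanks.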
For the molecule B1, the binding signal was 0.0213 KA relative to UGCAUGU. To B2 belongs 0.022 KA relative to UGCAUGU; to B3, 0.0323 KA relative to UGCAUGU. To B4 belongs 0.018 KA relative to UGCAUGU. As for B5, the figure is 0.0373 KA relative to UGCAUGU; as for B6, 0.0238 KA relative to UGCAUGU; as for B7, 0.036 KA relative to UGCAUGU. Consider B8, for which the binding signal was 0.0129 KA relative to UGCAUGU. As for B9, the figure is 0.0228 KA relative to UGCAUGU; as for B10, 0.00101 KA relative to UGCAUGU; as for B11, 0.00423 KA relative to UGCAUGU. As for B12, the figure is 0.0101 KA relative to UGCAUGU. B13: the binding signal was 0.00375 KA relative to UGCAUGU. On to B14, for which the binding signal was 0.00739 KA relative to UGCAUGU.

As for B15, the binding signal is 0.0124 KA relative to UGCAUGU.

Consider B16, for which the binding signal was 0.0187 KA relative to UGCAUGU. As for B17, the binding signal is 0.00814 KA relative to UGCAUGU. Consider B18, for which the binding signal is 0.0114 KA relative to UGCAUGU.

Consider B19, for which the binding signal was 0.0118 KA relative to UGCAUGU. As for B20, the binding signal was 0.0317 KA relative to UGCAUGU. To B21 belongs 0.00949 KA relative to UGCAUGU. For B22, the binding signal was 0.062 KA relative to UGCAUGU. To B23 belongs 0.00754 KA relative to UGCAUGU; to B24, 0.0133 KA relative to UGCAUGU. To B25 belongs 0.0133 KA relative to UGCAUGU; to B26, 0.0136 KA relative to UGCAUGU. As for B27, the figure is 0.0306 KA relative to UGCAUGU; as for B28, 0.0416 KA relative to UGCAUGU; as for B29, 0.0376 KA relative to UGCAUGU. For B30, the binding signal is 0.0168 KA relative to UGCAUGU. In the case of B31, the binding signal is 0.0108 KA relative to UGCAUGU.
